Hits are enriched below; roughly 2.3% of the tested compounds scored in any of these assays.
GLD-1 RNA inh – GLD-1-TGE RNA interaction inhibition (C. elegans); purified GLD-1 + fluorescein TGE RNA, fluorescence polarization; inhibition, % at 5.96 µM; actives 0.44% (n = 320,000);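 active means percent inhibition above a per-plate cutoff, the plate mean of test compounds plus 3 SD, cut at about 30% in these data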;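 further: 0% = DMSO wells with GLD-1 and probe and 100% = wells lacking GLD-1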
Target sequence (Q17339 whole entry, looked up): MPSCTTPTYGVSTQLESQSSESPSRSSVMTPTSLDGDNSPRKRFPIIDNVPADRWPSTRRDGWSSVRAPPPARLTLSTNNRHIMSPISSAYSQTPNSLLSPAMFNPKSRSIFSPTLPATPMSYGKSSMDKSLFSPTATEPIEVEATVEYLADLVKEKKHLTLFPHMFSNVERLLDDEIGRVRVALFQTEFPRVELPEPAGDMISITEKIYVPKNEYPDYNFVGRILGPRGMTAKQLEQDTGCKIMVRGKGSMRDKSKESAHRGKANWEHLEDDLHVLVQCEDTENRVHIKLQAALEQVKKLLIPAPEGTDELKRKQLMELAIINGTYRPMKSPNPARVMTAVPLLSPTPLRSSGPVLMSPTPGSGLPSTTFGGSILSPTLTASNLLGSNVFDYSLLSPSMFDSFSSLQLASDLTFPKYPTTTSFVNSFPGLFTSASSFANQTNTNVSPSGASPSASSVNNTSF
Mcl-1 Bim block – human Bim-Mcl-1 interaction inhibition | Bead-based flow cytometry, Bim peptide-Mcl-1 binding | Q07820 | actives 0.1% (n = 190,000) | AID 1009 | inhibition, % at 10 µM; in the data active means inhibition above about 40%;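 further: 0% = no compound tracer wells and 100% = peptide blocker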
Mcl1 Noxa PPI – Mcl-1/Noxa interaction inhibition | TR-FRET Mcl-1/Noxa peptide binding, 2 h | actives 1.5% (n = 220,000) | Q07820 | AID 1022 | inhibition, % at 21.7 µM;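 active means compounds that cut the protein-peptide binding signal by more than 50% relative to plate controls in a single-dose test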;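 further: His-tagged Mcl-1 with rhodamine Noxa BH3 peptide and terbium anti-His antibody; 0% = Mcl-1 plus Noxa peptide wells and 100% = peptide-only wells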
Bcl-xL primary – Bcl-xL (human) inhibition; actives 0.7% (n = 320,000); inhibition, % at 10.9 µM; Q07817; GST-Bcl-xL / FITC-Bim BH3 peptide fluorescence polarization; AID 2129;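 active means inhibition above the mean of all tested compounds plus 3 SD, cutoff set per campaign, cut at about 30% in these data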;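 further: 0% = DMSO wells and 100% = unlabeled Bim-BH3 peptide competitor; inhibitors lower millipolarization by displacing the labeled peptide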
Target sequence (Q07817 whole entry, looked up): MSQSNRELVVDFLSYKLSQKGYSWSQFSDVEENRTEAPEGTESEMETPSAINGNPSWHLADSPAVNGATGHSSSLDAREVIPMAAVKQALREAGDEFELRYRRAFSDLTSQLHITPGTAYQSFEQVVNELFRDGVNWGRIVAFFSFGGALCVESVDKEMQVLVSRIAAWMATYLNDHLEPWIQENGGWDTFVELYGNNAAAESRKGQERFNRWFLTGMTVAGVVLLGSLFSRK
MCL1 BIM primary – disrupts human MCL1 binding to BIM-BH3 peptide | Q07820 | GST-MCL1 / FITC-Bim-BH3 fluorescence polarization | inhibition, % at 10.9 µM | actives 0.68% (n = 320,000) | AID 2057;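 active means inhibition above the mean inhibition of all tested compounds plus 3 SD, set per campaign, cut at about 40% in these data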;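 further: 0% = DMSO wells and 100% = unlabeled Bim-BH3 peptide control; higher means more loss of mP so more displacement of Bim peptide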
Mcl1-Bid inh – disrupts binding of human Mcl-1 to Bid peptide | actives 0.97% (n = 220,000) | inhibition, % at 21.7 µM | TR-FRET Mcl-1/Bid-Dy647 peptide binding, 1536-well;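 active means compounds that cut the binding signal by more than half at the single screening dose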;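 further: His-tagged Mcl-1 with europium anti-His antibody binding Bid BH3 peptide; 0% = Mcl-1 plus peptide wells and 100% = peptide-only wells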
Bcl-xL conf – counter-screen for MCL1 inhibitors: confirmation of human Bcl-xL inhibitors; shares compounds with MCL1 BIM primary; inhibition, % at 10.9 µM; AID 2166; GST-Bcl-xL / FITC-Bim BH3 peptide FP binding; actives 54% (n = 1,700);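 active means inhibition above a cutoff equal to the mean inhibition of all tested compounds plus 3 SD, cut at about 30% in these data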;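 further: 0% = DMSO wells and 100% = unlabeled Bim BH3 control peptide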
MCL1 BIM confirm – MCL1-BIM-BH3 interaction inhibition, confirmation; GST-MCL1 / FITC-Bim-BH3 fluorescence polarization; inhibition, % at 10.9 µM; actives 61% (n = 1,700); shares compounds with MCL1 BIM primary; AID 2168;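 active means inhibition above the average of all tested compounds plus 3 SD, cut at about 40% in these data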;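 further: 0% = DMSO wells and 100% = unlabeled Bim-BH3 control peptide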
An asterisk follows results filed as active.

`Cn1cc(C(=O)NC2CCCCC2)c(=O)c2cc(S(=O)(=O)N3CCOCC3)ccc21` gave GLD-1 RNA inh -4, Bcl-xL primary 4 and MCL1 BIM primary 0.
`Cn1c(=O)c2[nH]c(-c3ccccc3)c(O)c2n(C)c1=O` gave GLD-1 RNA inh active, Mcl-1 Bim block -2, Mcl1 Noxa PPI 27, Bcl-xL primary active, MCL1 BIM primary active, Mcl1-Bid inh -70, Bcl-xL conf 142* and MCL1 BIM confirm 159*.
Screening CCn1c(O)c(/C=N/N=C/c2ccccc2)c2ccc(C3=NNC(=O)CC3)cc21 returned GLD-1 RNA inh -30, Mcl-1 Bim block -1, Mcl1 Noxa PPI -2, Bcl-xL primary 49*, MCL1 BIM primary 90*, Mcl1-Bid inh -59, Bcl-xL conf 96* and MCL1 BIM confirm 109*.
COc1cc(CCC(=O)OCC(=O)Nc2ccc(F)c(F)c2)cc(OC)c1OC was read as GLD-1 RNA inh 4, Bcl-xL primary 1 and MCL1 BIM primary -1.
For COc1ccccc1NS(=O)(=O)c1cc(NC(=O)CCc2nc3ccccc3c(=O)[nH]2)ccc1C the results were GLD-1 RNA inh 1, Bcl-xL primary 9 and MCL1 BIM primary 8.
For CC(=O)N1CCN(C(=O)c2ccco2)CC1 the results were GLD-1 RNA inh 0, Bcl-xL primary 2 and MCL1 BIM primary -5.
Screening c1ccc2c(c1)CCc1ccccc1C2=C1CCNCC1 returned GLD-1 RNA inh 1, Bcl-xL primary 3 and MCL1 BIM primary 0.
Screening CCOC(=O)c1ccccc1NC(=O)CSc1nc(N)cc(=O)[nH]1 returned GLD-1 RNA inh 3, Mcl1 Noxa PPI 9, Bcl-xL primary -2, MCL1 BIM primary 0 and Mcl1-Bid inh -20.
`O=Cc1c(Cl)nc2ccccn2c1=O` gave GLD-1 RNA inh 19, Mcl1 Noxa PPI -21, Bcl-xL primary 56*, MCL1 BIM primary 59*, Mcl1-Bid inh 28, Bcl-xL conf 10 and MCL1 BIM confirm 11.
`C/C(=N\NC(=O)c1cc(O)cc(O)c1)c1ccc(NC(=O)Cc2ccccc2)cc1` gave GLD-1 RNA inh 6, Bcl-xL primary 32*, MCL1 BIM primary 78*, Bcl-xL conf 46* and MCL1 BIM confirm 93*.
For Cc1cc(NC(=O)Cc2cccs2)no1 the results were GLD-1 RNA inh -12, Mcl-1 Bim block 1, Mcl1 Noxa PPI 102*, Bcl-xL primary 10, MCL1 BIM primary 62*, Mcl1-Bid inh 32, Bcl-xL conf 19 and MCL1 BIM confirm 69*.
For Cc1cc(=O)n2c(n1)NC(Nc1cccc(C)c1C)=NC2c1ccccc1 (configuration not stated) the results were GLD-1 RNA inh 9, Mcl1 Noxa PPI 15, Bcl-xL primary 2, MCL1 BIM primary 3 and Mcl1-Bid inh -5.
For COc1ccc(OC)c(Nc2nc(-c3sc(NC(=O)c4ccccc4)nc3C)cs2)c1 the results were GLD-1 RNA inh -13, Mcl-1 Bim block -1, Mcl1 Noxa PPI 29, Bcl-xL primary -16, MCL1 BIM primary -18 and Mcl1-Bid inh -18.
Screening COc1cccc(CNC(=O)N2CCN(c3ccccc3)CC2)c1 returned GLD-1 RNA inh -3, Bcl-xL primary 1 and MCL1 BIM primary 1.
Screening COc1ccc(/C=c2\s/c(=C/C(=O)c3ccc(C)cc3)[nH]c2=O)c(OC)c1 returned GLD-1 RNA inh -36, Mcl-1 Bim block 0, Mcl1 Noxa PPI 9, Bcl-xL primary 103*, MCL1 BIM primary 105*, Mcl1-Bid inh -21, Bcl-xL conf 88* and MCL1 BIM confirm 97*.
Oc1c(C=Nc2cccc3cccnc23)sc2ccccc12 was read as GLD-1 RNA inh -152, Mcl-1 Bim block -9, Mcl1 Noxa PPI -10, Bcl-xL primary 80*, MCL1 BIM primary 128*, Mcl1-Bid inh 49, Bcl-xL conf 37* and MCL1 BIM confirm 99*.
`NC(=S)N/N=C/c1ncc(C(F)(F)F)cc1Cl` gave GLD-1 RNA inh 101*, Mcl1 Noxa PPI -20, Bcl-xL primary 146*, MCL1 BIM primary 153*, Mcl1-Bid inh -58, Bcl-xL conf 95* and MCL1 BIM confirm 113*.
For N#Cc1c(=O)c2nc(NCc3ccccc3)ncc2n2ccccc12 the results were GLD-1 RNA inh 20, Mcl-1 Bim block 5, Mcl1 Noxa PPI 35, Bcl-xL primary 44*, MCL1 BIM primary 53*, Mcl1-Bid inh -9, Bcl-xL conf 32* and MCL1 BIM confirm 43*.
For CCOC(=O)C[C@H]1c2ccc(C(F)(F)F)cc2S(=O)(=O)N1c1cccc(OC)c1 the results were GLD-1 RNA inh 0, Bcl-xL primary 7, MCL1 BIM primary 41*, Bcl-xL conf -5 and MCL1 BIM confirm 43*.
`CN1CCc2c(sc3c2c(=O)n(-c2ccc(Cl)cc2)c2nncn32)C1` gave GLD-1 RNA inh 4, Mcl-1 Bim block -5, Mcl1 Noxa PPI 31, Bcl-xL primary 8, MCL1 BIM primary 10 and Mcl1-Bid inh -24.
Cc1ccc(N=Cc2cccc(O)c2O)c(C)c1 was read as GLD-1 RNA inh 7, Mcl-1 Bim block 1, Mcl1 Noxa PPI 43, Bcl-xL primary 27, MCL1 BIM primary 60*, Mcl1-Bid inh -109, Bcl-xL conf 20 and MCL1 BIM confirm 20.
Cc1cc(O)c(CN(C)C)c2c1C(=O)/C(=C/c1ccco1)O2 was read as GLD-1 RNA inh 26, Bcl-xL primary 62*, MCL1 BIM primary 61*, Bcl-xL conf 78* and MCL1 BIM confirm 89*.
Screening CCCNc1c(NS(=O)(=O)c2cccc(C#N)c2)c(=O)oc2ccccc12 returned GLD-1 RNA inh 1, Bcl-xL primary 2 and MCL1 BIM primary 7.
Screening COc1cccc(C(=O)Oc2c(CN3CCOCC3)cc(Cl)c3cccnc23)c1 returned GLD-1 RNA inh 1, Mcl-1 Bim block -2, Mcl1 Noxa PPI -19, Bcl-xL primary 7, MCL1 BIM primary 11 and Mcl1-Bid inh -41.
For O=C(NCC1CCCO1)c1cc(-c2ccc(F)cc2)no1 (configuration not stated) the results were GLD-1 RNA inh 8, Bcl-xL primary 3 and MCL1 BIM primary 4.
